From the supplement of paper PMC4466140

The binders below were run against AgAbp1 (assay: SPOT peptide array binding signal intensity (averaged, normalized) (arbitrary units (background-subtracted, floor 0; scale differs between SH3 domains)); higher = stronger binding of the SH3 domain to the peptide).
Protocol: (§1)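 GST-tagged SH3 domains from S. cerevisiae (Sc), A. gossypii (Ag), C. albicans (Ca) and S. pombe (Sp) were incubated at 10 ug/ml overnight at 4 C on cellulose SPOT membranes carrying 292 synthetic 15-mer peptides mined from the S. cerevisiae proteome (cysteines replaced by serines). Binding was detected with anti-GST antibody, HRP secondary and chemiluminescence, quantified with Genespotter, and reported as normalized spot intensities averaged over biological replicates.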

Binder	SPOT peptide array binding signal intensity
PKMLPIPSKPTLFDL	47

Each binder was assayed against AgBbc1 in the same assay as above.
Protocol: as §1

Binder	SPOT peptide array binding signal intensity
PKMLPIPSKPTLFDL	7.5

These binders were tested against AgBem1-D1 in the same assay as above.
Protocol: as §1

Binder	SPOT peptide array binding signal intensity
PKMLPIPSKPTLFDL	490

The binders below were run against AgBzz1-D1 in the same assay as above.
Protocol: as §1

Binder	SPOT peptide array binding signal intensity
PKMLPIPSKPTLFDL	24

The binders below were run against AgBzz1-D2 in the same assay as above.
Protocol: as §1

Binder	SPOT peptide array binding signal intensity
PKMLPIPSKPTLFDL	≤ 0

What follows are binders tested against AgCyk3 in the same assay as above.
Protocol: as §1

Binder	SPOT peptide array binding signal intensity
PKMLPIPSKPTLFDL	≤ 0

These binders were tested against AgFus1 in the same assay as above.
Protocol: as §1

Binder	SPOT peptide array binding signal intensity
PKMLPIPSKPTLFDL	212

Each binder was assayed against AgHof1 in the same assay as above.
Protocol: as §1

Binder	SPOT peptide array binding signal intensity
PKMLPIPSKPTLFDL	6

What follows are binders tested against AgHse1 in the same assay as above.
Protocol: as §1

Binder	SPOT peptide array binding signal intensity
PKMLPIPSKPTLFDL	106

Each binder was assayed against AgLsb1 in the same assay as above.
Protocol: as §1

Binder	SPOT peptide array binding signal intensity
PKMLPIPSKPTLFDL	2

These binders were tested against AgLsb4 in the same assay as above.
Protocol: as §1

Binder	SPOT peptide array binding signal intensity
PKMLPIPSKPTLFDL	18.5

What follows are binders tested against AgMyo5 in the same assay as above.
Protocol: as §1

Binder	SPOT peptide array binding signal intensity
PKMLPIPSKPTLFDL	3.25

Each binder was assayed against AgNbp2 in the same assay as above.
Protocol: as §1

Binder	SPOT peptide array binding signal intensity
PKMLPIPSKPTLFDL	91

These binders were tested against AgRvs167 in the same assay as above.
Protocol: as §1

Binder	SPOT peptide array binding signal intensity
PKMLPIPSKPTLFDL	3.33

The binders below were run against AgSho1 in the same assay as above.
Protocol: as §1

Binder	SPOT peptide array binding signal intensity
PKMLPIPSKPTLFDL	776

Each binder was assayed against AgSla1-D1-D2 in the same assay as above.
Protocol: as §1

Binder	SPOT peptide array binding signal intensity
PKMLPIPSKPTLFDL	≤ 0

What follows are binders tested against AgSla1-D3 in the same assay as above.
Protocol: as §1

Binder	SPOT peptide array binding signal intensity
PKMLPIPSKPTLFDL	5.5

The binders below were run against CaAbp1-D1 in the same assay as above.
Protocol: as §1

Binder	SPOT peptide array binding signal intensity
PKMLPIPSKPTLFDL	434

What follows are binders tested against CaAbp1-D2 in the same assay as above.
Protocol: as §1

Binder	SPOT peptide array binding signal intensity
PKMLPIPSKPTLFDL	459

The binders below were run against CaBbc1 in the same assay as above.
Protocol: as §1

Binder	SPOT peptide array binding signal intensity
PKMLPIPSKPTLFDL	38.8

What follows are binders tested against CaBem1-D1 in the same assay as above.
Protocol: as §1

Binder	SPOT peptide array binding signal intensity
PKMLPIPSKPTLFDL	95

What follows are binders tested against CaBzz1-D1 in the same assay as above.
Protocol: as §1

Binder	SPOT peptide array binding signal intensity
PKMLPIPSKPTLFDL	362

The binders below were run against CaBzz1-D2 in the same assay as above.
Protocol: as §1

Binder	SPOT peptide array binding signal intensity
PKMLPIPSKPTLFDL	146

These binders were tested against CaCyk3 in the same assay as above.
Protocol: as §1

Binder	SPOT peptide array binding signal intensity
PKMLPIPSKPTLFDL	7

What follows are binders tested against CaFus1 in the same assay as above.
Protocol: as §1

Binder	SPOT peptide array binding signal intensity
PKMLPIPSKPTLFDL	852

What follows are binders tested against CaHof1 in the same assay as above.
Protocol: as §1

Binder	SPOT peptide array binding signal intensity
PKMLPIPSKPTLFDL	≤ 0

These binders were tested against CaHse1 in the same assay as above.
Protocol: as §1

Binder	SPOT peptide array binding signal intensity
PKMLPIPSKPTLFDL	79

Each binder was assayed against CaLsb1 in the same assay as above.
Protocol: as §1

Binder	SPOT peptide array binding signal intensity
PKMLPIPSKPTLFDL	2

Each binder was assayed against CaLsb4 in the same assay as above.
Protocol: as §1

Binder	SPOT peptide array binding signal intensity
PKMLPIPSKPTLFDL	209

What follows are binders tested against CaMyo5 in the same assay as above.
Protocol: as §1

Binder	SPOT peptide array binding signal intensity
PKMLPIPSKPTLFDL	89.5

These binders were tested against CaNbp2 in the same assay as above.
Protocol: as §1

Binder	SPOT peptide array binding signal intensity
PKMLPIPSKPTLFDL	303

The binders below were run against CaRvs167 in the same assay as above.
Protocol: as §1

Binder	SPOT peptide array binding signal intensity
PKMLPIPSKPTLFDL	47

Each binder was assayed against CaRvs167-3 in the same assay as above.
Protocol: as §1

Binder	SPOT peptide array binding signal intensity
PKMLPIPSKPTLFDL	≤ 0

What follows are binders tested against CaSho1 in the same assay as above.
Protocol: as §1

Binder	SPOT peptide array binding signal intensity
PKMLPIPSKPTLFDL	1680

Each binder was assayed against CaSla1-D1-D2 in the same assay as above.
Protocol: as §1

Binder	SPOT peptide array binding signal intensity
PKMLPIPSKPTLFDL	188

What follows are binders tested against CaSla1-D3 in the same assay as above.
Protocol: as §1

Binder	SPOT peptide array binding signal intensity
PKMLPIPSKPTLFDL	116

The binders below were run against ScAbp1 in the same assay as above.
Protocol: as §1

Binder	SPOT peptide array binding signal intensity
PKMLPIPSKPTLFDL	14

These binders were tested against ScBbc1 in the same assay as above.
Protocol: as §1

Binder	SPOT peptide array binding signal intensity
PKMLPIPSKPTLFDL	0.5

Each binder was assayed against ScBem1-D1 in the same assay as above.
Protocol: as §1

Binder	SPOT peptide array binding signal intensity
PKMLPIPSKPTLFDL	≤ 0

The binders below were run against ScBzz1-D1 in the same assay as above.
Protocol: as §1

Binder	SPOT peptide array binding signal intensity
PKMLPIPSKPTLFDL	9

The binders below were run against ScBzz1-D2 in the same assay as above.
Protocol: as §1

Binder	SPOT peptide array binding signal intensity
PKMLPIPSKPTLFDL	22

Each binder was assayed against ScCyk3 in the same assay as above.
Protocol: as §1

Binder	SPOT peptide array binding signal intensity
PKMLPIPSKPTLFDL	3

What follows are binders tested against ScFus1 in the same assay as above.
Protocol: as §1

Binder	SPOT peptide array binding signal intensity
PKMLPIPSKPTLFDL	405

The binders below were run against ScHof1 in the same assay as above.
Protocol: as §1

Binder	SPOT peptide array binding signal intensity
PKMLPIPSKPTLFDL	≤ 0

These binders were tested against ScHse1 in the same assay as above.
Protocol: as §1

Binder	SPOT peptide array binding signal intensity
PKMLPIPSKPTLFDL	73.5

The binders below were run against ScLsb1 in the same assay as above.
Protocol: as §1

Binder	SPOT peptide array binding signal intensity
PKMLPIPSKPTLFDL	11.5

What follows are binders tested against ScLsb2 in the same assay as above.
Protocol: as §1

Binder	SPOT peptide array binding signal intensity
PKMLPIPSKPTLFDL	≤ 0

The binders below were run against ScLsb3 in the same assay as above.
Protocol: as §1

Binder	SPOT peptide array binding signal intensity
PKMLPIPSKPTLFDL	172

These binders were tested against ScLsb4 in the same assay as above.
Protocol: as §1

Binder	SPOT peptide array binding signal intensity
PKMLPIPSKPTLFDL	80

These binders were tested against ScMyo3 in the same assay as above.
Protocol: as §1

Binder	SPOT peptide array binding signal intensity
PKMLPIPSKPTLFDL	0.5

Each binder was assayed against ScMyo5 in the same assay as above.
Protocol: as §1

Binder	SPOT peptide array binding signal intensity
PKMLPIPSKPTLFDL	2

What follows are binders tested against ScNbp2 in the same assay as above.
Protocol: as §1

Binder	SPOT peptide array binding signal intensity
PKMLPIPSKPTLFDL	240

The binders below were run against ScPex13 in the same assay as above.
Protocol: as §1

Binder	SPOT peptide array binding signal intensity
PKMLPIPSKPTLFDL	229

The binders below were run against ScRvs167 in the same assay as above.
Protocol: as §1

Binder	SPOT peptide array binding signal intensity
PKMLPIPSKPTLFDL	30.5

What follows are binders tested against ScSho1 in the same assay as above.
Protocol: as §1

Binder	SPOT peptide array binding signal intensity
PKMLPIPSKPTLFDL	673

Each binder was assayed against ScSla1-D1-D2 in the same assay as above.
Protocol: as §1

Binder	SPOT peptide array binding signal intensity
PKMLPIPSKPTLFDL	179

These binders were tested against ScSla1-D3 in the same assay as above.
Protocol: as §1

Binder	SPOT peptide array binding signal intensity
PKMLPIPSKPTLFDL	374

The binders below were run against SpAbp1-D1 in the same assay as above.
Protocol: as §1

Binder	SPOT peptide array binding signal intensity
PKMLPIPSKPTLFDL	286

The binders below were run against SpBbc1 in the same assay as above.
Protocol: as §1

Binder	SPOT peptide array binding signal intensity
PKMLPIPSKPTLFDL	0.5

What follows are binders tested against SpBzz1-D1 in the same assay as above.
Protocol: as §1

Binder	SPOT peptide array binding signal intensity
PKMLPIPSKPTLFDL	426

These binders were tested against SpBzz1-D2 in the same assay as above.
Protocol: as §1

Binder	SPOT peptide array binding signal intensity
PKMLPIPSKPTLFDL	20.5

These binders were tested against SpCyk3 in the same assay as above.
Protocol: as §1

Binder	SPOT peptide array binding signal intensity
PKMLPIPSKPTLFDL	≤ 0

Each binder was assayed against SpHof1 in the same assay as above.
Protocol: as §1

Binder	SPOT peptide array binding signal intensity
PKMLPIPSKPTLFDL	154

Each binder was assayed against SpHof1-2 in the same assay as above.
Protocol: as §1

Binder	SPOT peptide array binding signal intensity
PKMLPIPSKPTLFDL	410

The binders below were run against SpHof1-3 in the same assay as above.
Protocol: as §1

Binder	SPOT peptide array binding signal intensity
PKMLPIPSKPTLFDL	433

Each binder was assayed against SpHse1 in the same assay as above.
Protocol: as §1

Binder	SPOT peptide array binding signal intensity
PKMLPIPSKPTLFDL	136

The binders below were run against SpLsb1 in the same assay as above.
Protocol: as §1

Binder	SPOT peptide array binding signal intensity
PKMLPIPSKPTLFDL	15.5

The binders below were run against SpLsb4 in the same assay as above.
Protocol: as §1

Binder	SPOT peptide array binding signal intensity
PKMLPIPSKPTLFDL	402

These binders were tested against SpMyo1 in the same assay as above.
Protocol: as §1

Binder	SPOT peptide array binding signal intensity
PKMLPIPSKPTLFDL	82

What follows are binders tested against SpNbp2 in the same assay as above.
Protocol: as §1

Binder	SPOT peptide array binding signal intensity
PKMLPIPSKPTLFDL	55.5

Each binder was assayed against SpPex13 in the same assay as above.
Protocol: as §1

Binder	SPOT peptide array binding signal intensity
PKMLPIPSKPTLFDL	39.5

These binders were tested against SpRvs167 in the same assay as above.
Protocol: as §1

Binder	SPOT peptide array binding signal intensity
PKMLPIPSKPTLFDL	45.3

Each binder was assayed against SpSla1-D1-D2 in the same assay as above.
Protocol: as §1

Binder	SPOT peptide array binding signal intensity
PKMLPIPSKPTLFDL	12

What follows are binders tested against SpSla1-D3 in the same assay as above.
Protocol: as §1

Binder	SPOT peptide array binding signal intensity
PKMLPIPSKPTLFDL	132
